# In publication PMC7862700, “An all-to-all approach to the identification of sequence-specific readers for epigenetic DNA modifications on cytosine”:
# Experiments:
# Test in all cases: DAPPL (digital affinity profiling via proximity ligation, sequencing); 10 mM Tris-HCl pH 7.5, 50 mM NaCl, 1 mM DTT, 4% glycerol, room temperature, 30 min; GST-TFs on glutathione beads, 16-mer random dsDNA library, 0.1% formaldehyde crosslink after washing; high values mean tight binding
# [1] = target: T1, FEV (Homo sapiens, UniProt Q99581 1-238); details: protein: recombinant; tags: N-terminal GST; dsDNA, one strand shown
# T1 sequence: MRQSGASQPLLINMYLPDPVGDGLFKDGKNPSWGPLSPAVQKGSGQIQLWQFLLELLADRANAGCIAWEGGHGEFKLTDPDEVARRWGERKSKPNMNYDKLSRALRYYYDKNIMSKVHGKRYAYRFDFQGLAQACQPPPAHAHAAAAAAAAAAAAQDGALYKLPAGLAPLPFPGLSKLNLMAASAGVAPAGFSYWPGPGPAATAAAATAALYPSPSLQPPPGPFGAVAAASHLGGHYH
# In short: (§1)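 Each value of binding signal is a hexamer's read frequency for a factor divided by the same hexamer's frequency in the tag-only sample. Barcoded, bead-captured GST fusions of human transcription factors made in yeast were pooled with that sample and incubated with 200 nmole of a random double-stranded 16-mer DNA library in Tris/NaCl/DTT/glycerol buffer at room temperature for 30 min. Washing, 0.1% formaldehyde crosslinking, proximity ligation, PCR and Illumina NextSeq500 sequencing followed.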
# [2] = target: ETV5 (Homo sapiens, UniProt P41161 1-510); details: protein: recombinant; tags: N-terminal GST; dsDNA, one strand shown
# In short: as §1
# [3] = target: HSF1 (Homo sapiens, UniProt Q00613 1-529); details: protein: recombinant; tags: N-terminal GST; chain copies: 3; dsDNA, one strand shown
# In short: as §1
# [4] = target: T2, SPIC (Homo sapiens, UniProt Q8N5J4 1-248); details: protein: recombinant; tags: N-terminal GST; dsDNA, one strand shown
# T2 sequence: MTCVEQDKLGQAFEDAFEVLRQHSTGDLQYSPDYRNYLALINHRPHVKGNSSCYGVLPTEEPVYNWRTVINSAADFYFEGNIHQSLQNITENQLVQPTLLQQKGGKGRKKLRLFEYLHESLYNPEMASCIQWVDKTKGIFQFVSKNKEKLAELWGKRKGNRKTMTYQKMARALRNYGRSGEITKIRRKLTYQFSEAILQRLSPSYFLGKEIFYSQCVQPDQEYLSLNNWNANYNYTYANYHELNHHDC
# In short: as §1
# [5] = target: ELF4 (Homo sapiens, UniProt Q99607 1-663); details: protein: recombinant; tags: N-terminal GST; dsDNA, one strand shown
# In short: as §1
# [6] = target: T3, ELK4 (Homo sapiens, UniProt P28324-2 1-405); details: protein: recombinant; tags: N-terminal GST; dsDNA, one strand shown
# T3 sequence: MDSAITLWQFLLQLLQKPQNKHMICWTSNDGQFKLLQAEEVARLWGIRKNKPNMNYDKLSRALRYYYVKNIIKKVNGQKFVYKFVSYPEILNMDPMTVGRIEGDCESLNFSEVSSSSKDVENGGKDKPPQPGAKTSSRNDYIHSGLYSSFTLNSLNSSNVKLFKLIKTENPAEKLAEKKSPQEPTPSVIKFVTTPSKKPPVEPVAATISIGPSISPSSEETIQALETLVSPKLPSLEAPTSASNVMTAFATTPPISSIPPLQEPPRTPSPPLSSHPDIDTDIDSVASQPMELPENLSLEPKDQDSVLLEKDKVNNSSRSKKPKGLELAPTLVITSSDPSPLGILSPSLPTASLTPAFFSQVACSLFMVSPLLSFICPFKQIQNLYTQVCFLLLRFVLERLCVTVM
# In short: as §1
# [7] = target: T4, ETV2 (Homo sapiens, UniProt O00321 1-342); details: protein: recombinant; tags: N-terminal GST; dsDNA, one strand shown
# T4 sequence: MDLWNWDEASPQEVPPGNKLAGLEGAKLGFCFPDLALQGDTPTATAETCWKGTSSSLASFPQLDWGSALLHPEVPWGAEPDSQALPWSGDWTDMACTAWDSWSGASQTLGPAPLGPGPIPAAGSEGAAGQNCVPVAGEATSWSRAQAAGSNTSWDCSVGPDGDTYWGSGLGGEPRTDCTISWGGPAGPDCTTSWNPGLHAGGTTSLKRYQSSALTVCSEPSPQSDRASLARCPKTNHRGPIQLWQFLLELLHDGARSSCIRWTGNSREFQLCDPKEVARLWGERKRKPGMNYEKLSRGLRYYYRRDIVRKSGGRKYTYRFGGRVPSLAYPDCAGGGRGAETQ
# In short: as §1
# [8] = target: T5, ELF3 (Homo sapiens, UniProt P78545 1-371); details: protein: recombinant; tags: N-terminal GST; dsDNA, one strand shown
# T5 sequence: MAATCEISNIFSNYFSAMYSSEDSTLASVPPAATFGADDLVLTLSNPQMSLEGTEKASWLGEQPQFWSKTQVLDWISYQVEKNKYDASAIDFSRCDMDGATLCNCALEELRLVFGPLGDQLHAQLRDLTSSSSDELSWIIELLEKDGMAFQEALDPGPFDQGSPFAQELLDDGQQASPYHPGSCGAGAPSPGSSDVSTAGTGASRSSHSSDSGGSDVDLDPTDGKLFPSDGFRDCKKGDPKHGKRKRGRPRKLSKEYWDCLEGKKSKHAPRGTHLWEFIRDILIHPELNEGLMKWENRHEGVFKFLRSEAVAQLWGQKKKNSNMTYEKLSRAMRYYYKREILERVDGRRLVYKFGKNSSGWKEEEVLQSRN
# In short: as §1
# [9] = target: CRX (Homo sapiens, UniProt O43186 1-299); details: protein: recombinant; tags: N-terminal GST; dsDNA, one strand shown
# In short: as §1
# [10] = target: ETV1 (Homo sapiens, UniProt P50549 1-477); details: protein: recombinant; tags: N-terminal GST; dsDNA, one strand shown
# In short: as §1
# Chain of CRX (O43186 whole entry): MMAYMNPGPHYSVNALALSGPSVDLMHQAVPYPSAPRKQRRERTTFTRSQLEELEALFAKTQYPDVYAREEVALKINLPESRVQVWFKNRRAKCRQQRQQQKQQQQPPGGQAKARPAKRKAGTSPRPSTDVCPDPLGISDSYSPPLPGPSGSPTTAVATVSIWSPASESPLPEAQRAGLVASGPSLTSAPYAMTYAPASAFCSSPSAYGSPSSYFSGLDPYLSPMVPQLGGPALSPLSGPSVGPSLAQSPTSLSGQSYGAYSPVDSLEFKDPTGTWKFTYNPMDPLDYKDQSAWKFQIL
# Chain of ELF4 (Q99607 whole entry): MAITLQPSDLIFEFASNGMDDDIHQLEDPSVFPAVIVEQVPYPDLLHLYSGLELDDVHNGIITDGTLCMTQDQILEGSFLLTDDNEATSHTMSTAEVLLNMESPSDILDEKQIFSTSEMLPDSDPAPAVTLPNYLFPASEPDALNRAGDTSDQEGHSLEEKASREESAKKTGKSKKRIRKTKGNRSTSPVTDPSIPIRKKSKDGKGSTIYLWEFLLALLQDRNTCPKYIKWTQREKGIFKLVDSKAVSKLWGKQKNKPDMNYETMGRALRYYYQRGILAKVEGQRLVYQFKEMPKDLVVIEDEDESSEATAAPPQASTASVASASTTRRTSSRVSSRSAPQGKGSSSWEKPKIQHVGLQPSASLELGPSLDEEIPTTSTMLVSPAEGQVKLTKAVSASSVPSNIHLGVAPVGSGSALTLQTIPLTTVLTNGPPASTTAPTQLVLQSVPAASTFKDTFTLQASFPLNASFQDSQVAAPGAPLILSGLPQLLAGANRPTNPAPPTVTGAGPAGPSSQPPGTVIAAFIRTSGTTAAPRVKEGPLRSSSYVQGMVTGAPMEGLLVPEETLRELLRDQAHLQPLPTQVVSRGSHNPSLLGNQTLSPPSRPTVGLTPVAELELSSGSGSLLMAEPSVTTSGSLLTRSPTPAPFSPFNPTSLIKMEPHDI
# Chain of ETV1 (P50549 whole entry): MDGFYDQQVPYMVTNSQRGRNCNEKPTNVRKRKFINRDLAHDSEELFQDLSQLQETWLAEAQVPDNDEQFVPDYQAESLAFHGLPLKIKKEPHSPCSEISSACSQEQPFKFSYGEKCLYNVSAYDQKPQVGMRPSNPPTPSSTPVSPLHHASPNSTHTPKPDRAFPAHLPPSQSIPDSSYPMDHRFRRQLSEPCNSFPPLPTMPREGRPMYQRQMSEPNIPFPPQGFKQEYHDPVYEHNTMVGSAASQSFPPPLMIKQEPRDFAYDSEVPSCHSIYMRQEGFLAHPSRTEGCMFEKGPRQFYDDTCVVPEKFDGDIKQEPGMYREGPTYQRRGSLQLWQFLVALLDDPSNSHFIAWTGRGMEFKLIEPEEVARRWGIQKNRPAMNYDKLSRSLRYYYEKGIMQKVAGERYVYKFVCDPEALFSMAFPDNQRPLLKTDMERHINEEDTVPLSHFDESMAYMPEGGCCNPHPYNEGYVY
# Chain of ETV5 (P41161 whole entry): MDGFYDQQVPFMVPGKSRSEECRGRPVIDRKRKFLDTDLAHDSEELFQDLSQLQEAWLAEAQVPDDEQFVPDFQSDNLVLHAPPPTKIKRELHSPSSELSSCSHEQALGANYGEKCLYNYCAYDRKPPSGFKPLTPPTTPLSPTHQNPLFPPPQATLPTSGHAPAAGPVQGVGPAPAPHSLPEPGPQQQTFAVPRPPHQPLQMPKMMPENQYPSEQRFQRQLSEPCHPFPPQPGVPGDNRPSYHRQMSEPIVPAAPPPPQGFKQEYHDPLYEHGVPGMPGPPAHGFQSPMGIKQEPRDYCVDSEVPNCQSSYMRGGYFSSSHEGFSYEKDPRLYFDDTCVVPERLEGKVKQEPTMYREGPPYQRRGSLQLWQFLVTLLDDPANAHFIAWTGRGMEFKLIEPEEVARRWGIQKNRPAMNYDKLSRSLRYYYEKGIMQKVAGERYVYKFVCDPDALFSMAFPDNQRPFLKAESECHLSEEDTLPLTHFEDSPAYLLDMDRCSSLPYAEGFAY
# Chain of HSF1 (Q00613 whole entry): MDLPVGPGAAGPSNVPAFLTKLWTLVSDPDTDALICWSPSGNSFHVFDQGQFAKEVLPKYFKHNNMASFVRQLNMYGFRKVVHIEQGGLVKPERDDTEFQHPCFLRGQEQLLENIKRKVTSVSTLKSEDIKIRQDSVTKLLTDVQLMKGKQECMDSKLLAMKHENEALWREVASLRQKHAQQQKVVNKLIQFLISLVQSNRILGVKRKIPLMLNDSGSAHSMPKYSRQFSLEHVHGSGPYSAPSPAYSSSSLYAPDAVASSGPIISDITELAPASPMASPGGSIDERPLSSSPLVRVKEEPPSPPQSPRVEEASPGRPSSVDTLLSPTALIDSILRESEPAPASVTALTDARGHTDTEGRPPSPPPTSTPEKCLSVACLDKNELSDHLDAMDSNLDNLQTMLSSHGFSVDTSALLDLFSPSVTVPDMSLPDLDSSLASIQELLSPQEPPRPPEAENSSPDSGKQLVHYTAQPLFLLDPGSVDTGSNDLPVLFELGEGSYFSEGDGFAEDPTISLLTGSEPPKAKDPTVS
sequence,measurement,setting,value
CGTTCG,binding signal,[1],"1.1 fold enrichment (6-mer frequency, TF over GST control)"
same,binding signal,[2],"1.2 fold enrichment (6-mer frequency, TF over GST control)"
same,binding signal,[3],"1.43 fold enrichment (6-mer frequency, TF over GST control)"
same,binding signal,[4],"1.16 fold enrichment (6-mer frequency, TF over GST control)"
same,binding signal,[5],"1.32 fold enrichment (6-mer frequency, TF over GST control)"
same,binding signal,[6],"1.22 fold enrichment (6-mer frequency, TF over GST control)"
same,binding signal,[7],"1.44 fold enrichment (6-mer frequency, TF over GST control)"
same,binding signal,[8],"1.08 fold enrichment (6-mer frequency, TF over GST control)"
same,binding signal,[9],"1.04 fold enrichment (6-mer frequency, TF over GST control)"
same,binding signal,[10],"1.19 fold enrichment (6-mer frequency, TF over GST control)"
